# From the supplement of paper PMC8728848
# Shown is part of a subset that was picked to be rich in the strongest signals.
# B1: NKp30 (Homo sapiens), O14931 (protein)
# chain: LWVSQPPEIRTLEGSSAFLPCSFNASQGRLAIGSVTWFRDEVVPGKEVRNGTPEFRGRLAPLASSRFLHDHQAELHIRDVRGHDASIYVCRVEVLGLGVGTGNGTRLVVEKEHPQLG
# Tests used:
# Assay in all cases: glycan array binding signal (z-score within array); higher = stronger binding
# Settings in all cases: glycan notation: IUPAC condensed, linker removed
# Fuc(a1-2)Gal(b1-3)GalNAc = target: Fuc(a1-2)Gal(b1-3)GalNAc
# Summary of the method: (§1)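 The binding signal is a Z-score computed within each array and averaged over linkers. Arrays of the same protein sequence at different concentrations or buffers were also averaged together. Data originate from 3228 arrays in the Consortium for Functional Glycomics database, kept only where the protein sequence was available.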
# [1] = target: Fuc(a1-2)Gal6S(b1-4)Glc6S
# Summary of the method: as §1
# [2] = target: Fuc(a1-3)[Gal3S(b1-4)]Glc
# Summary of the method: as §1
# [3] = target: Fuc(a1-3)[Gal3S(b1-4)]Glc6S
# Summary of the method: as §1
# [4] = target: Fuc(a1-3)[Gal3S(b1-4)]GlcNAc6S
# Summary of the method: as §1
# Gal(b1-3)Gal = target: Gal(b1-3)Gal
# Summary of the method: as §1
# Gal(b1-3)GalNAc = target: Gal(b1-3)GalNAc
# Summary of the method: as §1
# [5] = target: Gal(b1-3)GalNAc(b1-3)Gal(b1-4)Glc
# Summary of the method: as §1
# Gal3S(b1-4)Glc6S = target: Gal3S(b1-4)Glc6S
# Summary of the method: as §1
# Gal3S(b1-4)GlcNAc6S = target: Gal3S(b1-4)GlcNAc6S
# Summary of the method: as §1
# Gal3S6S(b1-4)GlcNAc6S = target: Gal3S6S(b1-4)GlcNAc6S
# Summary of the method: as §1
# Gal4S6S(b1-4)GlcNAc = target: Gal4S6S(b1-4)GlcNAc
# Summary of the method: as §1
# Gal6S(b1-4)Glc6S = target: Gal6S(b1-4)Glc6S
# Summary of the method: as §1
# Glc(a1-4)Glc = target: Glc(a1-4)Glc
# Summary of the method: as §1
# Glc(a1-6)Glc(a1-6)Glc = target: Glc(a1-6)Glc(a1-6)Glc
# Summary of the method: as §1
# [6] = target: GlcNAc(a1-6)Gal(b1-4)GlcNAc
# Summary of the method: as §1
# [7] = target: Neu5Ac(a2-3)Gal(b1-3)[Neu5Ac(a2-3)Gal(b1-4)]GlcNAc
# Summary of the method: as §1
# [8] = target: Neu5Ac(a2-3)Gal(b1-3)[Neu5Ac(a2-6)]GalNAc
# Summary of the method: as §1
# [9] = target: Neu5Ac(a2-3)[GalNAc(b1-4)]Gal(b1-4)GlcNAc
# Summary of the method: as §1
# [10] = target: Neu5Ac(a2-6)Gal(b1-4)GlcNAc(b1-3)Gal(b1-4)[Fuc(a1-3)]GlcNAc(b1-3)Gal(b1-4)[Fuc(a1-3)]GlcNAc
# Summary of the method: as §1
# [11] = target: Neu5Ac(a2-8)Neu5Ac(a2-3)[GalNAc(b1-4)]Gal(b1-4)Glc
# Summary of the method: as §1
binder,measurement,setting,value
B1,glycan array binding signal (z-score),Fuc(a1-2)Gal(b1-3)GalNAc,-0.862
same,glycan array binding signal (z-score),[1],2.23
same,glycan array binding signal (z-score),[2],0.441
same,glycan array binding signal (z-score),[3],0.61
same,glycan array binding signal (z-score),[4],0.561
same,glycan array binding signal (z-score),Gal(b1-3)Gal,-0.378
same,glycan array binding signal (z-score),Gal(b1-3)GalNAc,-0.24
same,glycan array binding signal (z-score),[5],-0.43
same,glycan array binding signal (z-score),Gal3S(b1-4)Glc6S,2.3
same,glycan array binding signal (z-score),Gal3S(b1-4)GlcNAc6S,2.56
same,glycan array binding signal (z-score),Gal3S6S(b1-4)GlcNAc6S,2.38
same,glycan array binding signal (z-score),Gal4S6S(b1-4)GlcNAc,2.56
same,glycan array binding signal (z-score),Gal6S(b1-4)Glc6S,2.44
same,glycan array binding signal (z-score),Glc(a1-4)Glc,-0.398
same,glycan array binding signal (z-score),Glc(a1-6)Glc(a1-6)Glc,-0.195
same,glycan array binding signal (z-score),[6],-0.667
same,glycan array binding signal (z-score),[7],0.776
same,glycan array binding signal (z-score),[8],-0.06
same,glycan array binding signal (z-score),[9],-0.354
same,glycan array binding signal (z-score),[10],-0.472
same,glycan array binding signal (z-score),[11],-0.18
